# Wee1 degr inh: inhibitors of human Wee1 degradation; hit rate 1.2% among 220,000; HeLa Luc-Wee1K328M stability, luciferase luminescence; 100% = proteasome inhibitor MG132 effect; reporter increase, % at 5 µM;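 active means activation above the mean of all tested compounds plus 3 SD, set per screening run, cut at about 8.8% in these data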;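 further: cells exposed to compound for 20 h before luminescence read; 0% = DMSO alone and 100% = MG132 at 30 µM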
# Target sequence (P30291 whole entry K328M): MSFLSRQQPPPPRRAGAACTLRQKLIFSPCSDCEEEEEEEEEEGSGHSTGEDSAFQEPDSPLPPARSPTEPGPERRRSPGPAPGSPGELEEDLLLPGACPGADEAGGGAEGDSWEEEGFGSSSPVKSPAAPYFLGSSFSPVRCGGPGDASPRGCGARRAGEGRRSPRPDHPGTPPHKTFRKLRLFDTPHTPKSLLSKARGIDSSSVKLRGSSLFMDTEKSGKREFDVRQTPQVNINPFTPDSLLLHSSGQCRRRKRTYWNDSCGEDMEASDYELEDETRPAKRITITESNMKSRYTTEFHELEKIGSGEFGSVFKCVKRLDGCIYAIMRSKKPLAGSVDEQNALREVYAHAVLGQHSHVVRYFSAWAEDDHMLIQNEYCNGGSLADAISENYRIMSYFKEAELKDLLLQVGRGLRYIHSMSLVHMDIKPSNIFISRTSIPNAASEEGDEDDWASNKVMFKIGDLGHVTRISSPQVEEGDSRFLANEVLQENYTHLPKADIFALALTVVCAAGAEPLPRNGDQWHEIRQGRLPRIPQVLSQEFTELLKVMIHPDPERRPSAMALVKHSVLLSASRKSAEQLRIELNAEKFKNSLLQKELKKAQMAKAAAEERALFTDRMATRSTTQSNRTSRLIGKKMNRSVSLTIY
# Hsp70 activator: transcriptional activators of Hsp70 | hit rate 0.04% among 200,000 | AID 1203 | HeLa Hsp70 promoter luciferase reporter, luminescence; scaled: vehicle 0, proteasome-inhibitor control 100% | activation, % at 10 µM;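 active means activation above the mean across all tested compounds plus 3 SD, cutoff set per campaign, cut at about 5.5% in these data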;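 further: 100% = MG132 at 30 µM as the positive control and 0% = DMSO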
# NF-kB neuron act: compounds increasing NF-kB expression in human neuronal cells. NF-kB reporter expression; stronger effect = higher value. hit rate 1.6% among 190,000. fold change at 12.5 µM; in the data active means fold change above about 3.3
# APP 5UTR inh: APP translation inhibition; SH-SY5Y APP 5'UTR-luciferase reporter, luminescence; inhibition, % at 2 µM; hit rate 0.82% among 190,000;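 active means inhibition above a set limit, derived from the sample mean plus 3 SD, cut at about 45% in these data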
# APP 5'UTR act: APP 5'UTR luciferase reporter activation; SH-SY5Y APP 5'UTR luciferase reporter, luminescence; zero percent = DMSO vehicle wells; hit rate 1% among 190,000; activation, % at 2 µM; AID 1276;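 active means activation above a set limit, based on mean plus 3 SD of controls, cut at about 140% in these data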
# STAT1 activator: increases IFN-gamma driven STAT1 reporter signal. NIH 3T3 STAT1-luciferase reporter, luminescence; 100% = IFN-gamma alone, no compound. activation (% of control), % at 5.5 µM. hit rate 2.6% among 200,000;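 active means activation above the screen-wide mean activation plus 3 SD, cut at about 130% in these data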;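 further: raw ratio to IFN-gamma control signal so 100% means no change and 0% no light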
# Wee1 degr conf: confirmation of human Wee1 degradation inhibitors; shares compounds with Wee1 degr inh; HeLa Luc-Wee1K328M degradation, luminescence; vehicle 0%, proteasome-blocked wells 100%; activation, % at 5 µM; hit rate 4% among 1,100; AID 1410; in the data active means activation above about 8.9%
# * marks the source's active call; other numbers are inactive results; . = no result given. Shown are actives, neighbours in structure and some others; about 4.8% of the full set was active somewhere.
SMILES,Wee1 degr inh,Hsp70 activator,NF-kB neuron act,APP 5UTR inh,APP 5'UTR act,STAT1 activator,Wee1 degr conf
O=C(CCc1n[nH]c(=O)[nH]c1=O)Nc1cccc([N+](=O)[O-])c1,13*,0,1.2,-5,5,106,-2
CSc1nnc(-c2ccccc2)o1,-2,0,0.87,-8,8,114,.
Cc1ccc(NC(=O)c2cncc(Br)c2)c(O)c1,12*,0,1.9,-26,26,114,1
CCOC(=O)C(Cc1ccccc1)NC(=O)Cn1nnc(-c2ccc(SC)cc2)n1 (centres undefined),13*,0,0.72,6,-6,100,4
CCOC(=O)c1c(-c2ccccc2)csc1NC(=O)CSc1nnc(C)s1,12*,0,1.2,9,-9,91,-1
Cc1ccccc1NC(=O)NC(N)=O,14*,0,1.2,11,-11,93,-2
CCOP(=O)(OCC)/C(=N/OC(=O)c1ccc(Cl)cc1Cl)C(N)=O,-4,.,.,.,.,.,.
CNC(=O)Nc1ccc(Cl)cc1,1,0,1.3,14,-14,100,.
Cc1ccc2nc(-c3ccc4c(c3)NC(=O)CO4)cn2c1,20*,.,.,.,.,.,5
Cc1cc(C)cc(NC(=O)c2ccc(CSc3nnc(C)s3)cc2)c1,0,0,1.4,-12,12,98,.
COc1ccc(NC(=O)c2ccc(-c3ccc(OC)cc3)s2)cc1,3,0,1.2,-39,39,102,.
COc1ccc(/C(N)=N/OC(=O)c2cccc([N+](=O)[O-])c2)cc1OC,0,0,1.3,.,.,100,.
CC(C)c1ccc(-c2nnc(N)s2)cc1,12*,0,3.8*,-62,62,133*,3
Cn1c(SCC(=O)N2CCN(C(=O)c3ccco3)CC2)nnc1-c1ccc(NS(C)(=O)=O)cc1,3,0,1,22,-22,98,.
CCCn1nc(NS(C)(=O)=O)c2cc3cccc(C)c3nc21,-1,0,1.1,0,0,112,.
Cc1c([N+](=O)[O-])nnn1-c1cc(Cl)cc(Cl)c1,-4,0,1.1,12,-12,103,.
CCOCCOC(=O)c1ccc(NC(=O)c2cc(OC)c(OC)c(OC)c2Br)cc1,1,0,1.1,-3,3,97,.
Cc1ccn2cc(CNS(=O)(=O)c3cccs3)nc2c1,13*,.,.,.,.,.,-1
Cc1cc(NS(=O)(=O)c2ccccc2)c(C)c(Cl)c1O,.,.,1.1,.,.,.,.
COc1ccc(C(C)NC(=O)Cc2ccc(Br)cc2)cc1 (centres undefined),1,0,0.9,-18,19,98,.
CCCN(CC1CC1)C(=O)CSc1nnc(-c2cc(-c3cccs3)nc3ccccc23)o1,19*,0,0.34,17,-17,100,-2
CSc1ccccc1C(=O)Nc1ncc(C)s1,0,0,1.2,8,-8,108,.
CCOC(=O)c1ccc(N2CCOCC2)c(NC(=O)COCC(=O)O)c1,-1,.,.,.,.,.,.
CCOc1ccc(NC(=O)C2C3CC/C=C\CCC32)cc1 (centres undefined),11*,.,.,.,.,.,0
CCCCCOC(=O)Cn1c(=O)oc2ccc(C)cc21,5,0,1.3,11,-11,98,.
SMILES,Wee1 degr inh,Hsp70 activator,NF-kB neuron act,APP 5UTR inh,APP 5'UTR act,STAT1 activator,Wee1 degr conf
COc1cccc(N(CC(=O)Nc2ccccc2C)S(C)(=O)=O)c1,-3,0,1,3,-3,102,.
CC(=O)c1ccc(NC(=O)Nc2ccncc2)cc1,0,0,0.8,-19,19,100,.
Cc1ccc(NC(=O)C2OCCc3ccccc32)cc1 (centres undefined),-3,0,1.7,-22,22,111,.
COc1ccccc1C(=O)OCC(=O)c1cccc([N+](=O)[O-])c1,1,0,1.2,6,-6,97,.
COc1cc([N+](=O)[O-])ccc1NC(=O)CCCOc1cc(C)ccc1C,13*,-1,0.97,-17,17,100,0
O=C(O)CCC(=O)N1N=C(c2ccccc2)CC1c1ccc2nccnc2c1 (centres undefined),13*,0,1.3,-13,13,109,0
S=C(Nc1cccc(Cl)c1)N1CCN(Cc2ccccc2)CC1,11*,0,1.3,4,-4,103,4
NNC(=O)CNc1ccccc1Cl,11*,0,1.1,-3,3,105,-1
O=C(c1ccc(Br)o1)N1CCN(c2ccc3nnc(-c4ccccc4)n3n2)CC1,14*,0,0.32,-16,16,88,5
O=C(COC(=O)C1CC2C=CC1C2)Nc1cccc(S(=O)(=O)N2CCCCC2)c1 (centres undefined),-1,0,1.2,15,-15,93,.
O=C(O)c1ccccc1C(=O)c1cccs1,0,0,1.1,2,-2,96,.
CCn1c(CSc2nc3ccccc3s2)nnc1SCC(N)=O,16*,0,0.98,2,-2,102,2
FC(F)(F)c1ccc(NC(=S)NCc2ccccc2)cc1,19*,0,1.1,4,-4,96,0
CC(C)NS(=O)(=O)c1ccc(OCC(=O)N2CCc3ccccc3C2)cc1,13*,0,1.2,-4,4,102,3
COc1cc(/C=N/N=C2/NC(=O)C(CC(=O)O)S2)ccc1OCc1cccc(Cl)c1 (centres undefined),-3,0,1.8,-11,11,121,.
O=C(O)COc1ccccc1/C=N/NC(=O)COc1ccc(-c2ccccc2)cc1,0,.,.,.,.,.,.
CSc1ccccc1NC(=O)c1noc2c1CCC2,-1,0,1.8,-18,18,112,.
CCCCNc1nc2c(S(=O)(=O)c3ccccc3)nnn2c2ccccc12,0,0,1.3,-38,38,102,.
Cc1cc(C)n(-c2n[nH]c(C)c2[N+](=O)[O-])n1,3,0,.,-29,29,108,.
O=[N+]([O-])c1ccccc1CSc1nc2ccccc2o1,44*,0,2.4,-66,65,140*,-1
CCOC(=O)C1CCN(C(=O)c2oc3ccc(S(=O)(=O)N4CC(C)CC(C)C4)cc3c2C)CC1 (centres undefined),11*,0,0.65,-6,6,87,-2
COC(=O)CC1=NN(c2ccc(OC)cc2)C(=O)C1,12*,0,1.4,10,-10,97,2
C/C(O)=C(/C#N)c1nc2ccccc2[nH]1,1,0,1.2,.,.,102,.
Cc1ccc(NC(=O)COC(=O)CNC(=O)c2ccc(Br)cc2)c(C)c1,14*,0,1.1,18,-18,100,1
